# Source: PubChem BioAssay
# ALDH1A1 inh: inhibitors of human aldehyde dehydrogenase 1A1. P00352. Purified ALDH1A1, NADH fluorescence, propionaldehyde substrate. Potency, µM (doses to about 75.3 µM), inactives show top-dose activity, negative = inhibition, hits mostly inhibitors. 7.3% of 220,000 active; active means well fitted inhibition curve with a large enough effect, not every such curve was filed as active; inconclusive means small, poorly fitted or top-dose-only effect, or another doubt; inactive means no such curve, though single readings can be large or run the other way;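 further: potency means the concentration at half of the fitted maximal effect; plate controls were no enzyme wells and a reference inhibitor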
# Target sequence (P00352 whole entry, looked up): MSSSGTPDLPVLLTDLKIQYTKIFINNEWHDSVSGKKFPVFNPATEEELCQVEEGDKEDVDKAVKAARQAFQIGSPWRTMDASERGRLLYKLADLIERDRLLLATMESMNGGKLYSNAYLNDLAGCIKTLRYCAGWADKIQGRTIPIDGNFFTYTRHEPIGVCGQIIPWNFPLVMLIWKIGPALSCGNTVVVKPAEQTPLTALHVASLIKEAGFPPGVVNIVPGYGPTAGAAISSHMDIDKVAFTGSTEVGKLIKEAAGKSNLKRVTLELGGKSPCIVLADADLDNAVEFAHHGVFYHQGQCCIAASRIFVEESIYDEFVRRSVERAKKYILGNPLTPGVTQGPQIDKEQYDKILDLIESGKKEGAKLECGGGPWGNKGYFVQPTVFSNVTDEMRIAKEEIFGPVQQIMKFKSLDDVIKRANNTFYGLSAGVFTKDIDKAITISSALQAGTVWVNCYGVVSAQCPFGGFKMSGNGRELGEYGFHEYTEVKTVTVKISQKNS
# HPGD inh: inhibitors of human 15-hydroxyprostaglandin dehydrogenase (HPGD); Potency, µM, without a hit: at the top dose activity change, negative = inhibition, usual class: inhibitors; 4.3% of 150,000 active; purified HPGD, NADH fluorescence kinetic, PGE2 substrate; active means well fitted inhibition curve with a large enough effect, not every such curve was filed as active; inconclusive means small, poorly fitted or top-dose-only effect, or another doubt; inactive means no such curve, though single readings can be large or run the other way; further: potency means the concentration at half of the fitted maximal effect; on the % scale 0 is the no-effect control and ±100 the full control effect
# Target sequence (P15428 whole entry, looked up): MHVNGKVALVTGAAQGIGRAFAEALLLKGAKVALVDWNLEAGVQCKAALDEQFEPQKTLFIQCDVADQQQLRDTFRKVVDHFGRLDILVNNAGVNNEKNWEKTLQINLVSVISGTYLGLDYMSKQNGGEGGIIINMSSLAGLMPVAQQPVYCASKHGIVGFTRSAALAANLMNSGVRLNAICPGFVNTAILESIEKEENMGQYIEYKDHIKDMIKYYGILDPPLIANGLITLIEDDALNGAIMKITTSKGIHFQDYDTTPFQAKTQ
#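 20 nM HPGD preincubated 15 min at room temperature with compound in 50 mM Tris-HCl pH 8, 0.01% Tween 20. Started with 1 mM NAD+ and 30 uM prostaglandin E2; NADH fluorescence (360/450 nm) read 5 times over 30-s intervals, last minus first.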
# CBFb RUNX1 block: inhibitors of human CBF-beta and RUNX1 interaction; Q01196+Q13951; AlphaScreen CBFb-His/RUNX1-biotin binding, biochemical; Potency, µM (top dose mostly 59.8 µM), inactives show at the top dose activity, negative = inhibition, hits mostly inhibitors; 230,000 tested, under 10 active; AID 1477; further: % of control where 0% means no effect
#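 CBF-beta (His) and RUNX1 (biotin), 30 nM each; 20 min preassociation; + compound, 15 min; + beads 50 ng each (Ni, streptavidin), 90 min; RT; AlphaScreen read.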
# PNC inhibitor: blocks assembly of the perinucleolar compartment; PC3M PTB-GFP, PNC prevalence imaging, 16 h; active compounds read low; activity change (PNC), negative = inhibition, % at 10 µM; 3.1% of 140,000 active;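 active means readout at or below -70, meaning at least 70% loss of cells showing the perinucleolar compartment, a nuclear body marking cancer cells; inconclusive means readout between -30 and a set limit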;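 further: plate controls were DMSO wells for no effect and camptothecin positive control wells for full effect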
#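 Read-out is percentage of cells bearing a perinucleolar compartment, from automated 20x imaging of fixed, Hoechst-stained PC3M PTB-GFP cells. Cells were seeded 4 h, then exposed 16 h to compound (23 nl of library stock) in duplicate plates.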
# HTT cytoprotect: cytoprotection in Huntington HTT-Q103 PC12 cell model; 0.14% of 230,000 active; AID 1471; PC12 HTT-Q103 induced, cytoprotection, ATP luminescence, 40 h; Potency, µM (titrated, usually from 56.4 µM), inactives show cytoprotection (ATP increase), actives largely listed as activators; further: potency means the concentration at half of the fitted maximal effect; % of control where 0% means no effect; nearly all actives have a fitted effect of over 45% in size
#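 Stable PC12 Q103-GFP cells in serum-supplemented, phenol red-free DMEM; induction by tebufenozide at 100 nM final; compound dose series; cell viability quantified luminescently from ATP.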
# HTT aggregate: inhibitors of mutant huntingtin aggregate formation in PC12 cells. PC12 HttQ103-GFP aggregates, Acumen cytometry, 40 h. Potency, µM (top dose mostly 46.1 µM), without a hit: at the top dose activity change, negative = inhibition, most hits filed as inhibitors. 1.1% of 220,000 active. AID 1688; further: potency means the concentration at half of the fitted maximal effect; on the % scale 0 is the no-effect control and ±100 the full control effect; nearly all actives have a fitted effect of over 60% in size
#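 Aggregate formation scored by laser-scanning cytometer (488 excitation, 500–530 emission) in lysed PC12 cells expressing Q103-GFP after 100 nM tebufenozide induction; library tested in dose series, with ATPLite reagent added in the multiplex.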
# Active calls of the source: *; ? = inconclusive; . = no result given; [ ] = remark or other dose. The list is not random: actives were taken first. Their share in the collection is about 11%. Unless noted, the call rests on the fitted dose curve; in most records, active means well fitted curve in the direction sought with a large enough effect; inconclusive means small, poorly fitted or top-dose-only effect, or another doubt; inactive means no such curve, though single readings can be large; an effect the other way counts as inactive or inconclusive.
SMILES,ALDH1A1 inh,HPGD inh,CBFb RUNX1 block,PNC inhibitor,HTT cytoprotect,HTT aggregate
COc1ccnc(N2CCN(c3cccc(C(F)(F)F)c3)CC2)c1C#N,-2%,-16%,4%,34,6%,6%
O[C@@H](c1ccccc1)C1CCN(CCc2ccccc2)CC1,-3%,0%,-6%[21.7 µM],.,-73%[1.9 µM],.
Cc1onc(-c2c(F)cccc2Cl)c1C(=O)OCN1C(=O)c2ccccc2C1=O,3%,1.4µM*,1%,-21,-8%,-8%[9.22 µM]
Clc1ccc(-c2n[nH]c3c2CCC3)cc1Cl,?,18µM*,9%,9,-13%,?
Oc1ccc(/C=N/Nc2cccc3cccnc23)c(O)c1,?,16µM*,-7%,-11,-6%[10 µM],?
O=C(OCC(=O)N1CCc2ccccc2C1)c1ccc(N2CCOCC2)c([N+](=O)[O-])c1,20µM*,.,-5%,22,10%[10 µM],-16%
COC(=O)c1ccc(C(NC(=O)OCc2ccccc2)/C(=C/[C@@H](C)C(=O)N(C)Cc2ccccc2)c2cccnc2)cc1 (some centres not stated),-1%,-11%,-27%,.,3%,.
CCCC(=O)Nc1nc2c(ncn2[C@@H]2O[C@H]3COP(=O)(O)O[C@@H]3[C@@H]2OC(=O)CCC)c(=O)[nH]1,?,.,18%,.,-6%,.
CN(C)c1nc(SCCOC(=O)COc2ccc(Cl)cc2Cl)nc(N(C)C)n1,5%,16µM*,?,29,6%,-15%
O=C(c1ccccc1)c1c[nH]c(C(=O)NCc2cccnc2)c1,-1%,?,1%,8,-4%,?
COc1ccc(N=C2C(=Nc3ccc(OC)cc3)N(c3ccccc3)C(=S)N2C(=O)c2ccc(Cl)cc2)cc1,?,-14%,-1%,-100*,9%[10 µM],-10%
O=C1Nc2ccc([N+](=O)[O-])cc2C1(O)N1CCCCC1 (configuration not stated),-12%,-5%,-4%,7,11%,4%
CSc1ccc2c(c1)N(CC[C@H]1CCCCN1C)c1ccccc1S2,6%[20.9 µM],-3%,-2%[21.7 µM],.,-6%[40.3 µM],.
C[C@@H]1C(SC2Cn3cnc[n+]3C2)=C(C(=O)[O-])N2C(=O)[C@H]([C@@H](C)O)[C@@H]12 (some centres not stated),.,.,.,.,28%,-13%
CCOC(=O)[C@]1(CC(=O)O)CCCC1=O,2%[13.5 µM],-9%,.,.,8%[10 µM],.
COc1ccc(C2C(C(=O)N3CCOCC3)CCC(=O)N2c2ccc(OC)cc2)cc1 (configuration not stated),14µM*,-11%,-6%,?,4%,25%
COC(=O)C/C=C\[C@@H](C)[C@@H](/C=N\OCC[C@H]1C=C[C@H](OC(C)=O)[C@@H](COC(C)=O)O1)NS(=O)(=O)c1ccc(C)cc1,-9%[13.5 µM],.,9%[13.1 µM],.,-5%[10 µM],.
CS(=O)(=O)N1N=C(c2cccs2)CC1c1ccccc1 (configuration not stated),.,.,11%,.,0%[10 µM],-2%[9.22 µM]
COC(=O)C(Cc1ccc(O)cc1)NC(=O)c1ccccc1 (configuration not stated),3%,-2%,-8%,?,17%,-1%
O=c1[nH]c(CN2CCc3ccccc32)nc2scc(-c3cccs3)c12,25µM*,-27%,-27%,?,-17%,-7%
COCCNc1ccc(N2C(=O)C3CCCCC3C2=O)cc1[N+](=O)[O-] (configuration not stated),-3%,.,-4%,.,-16%,1%
CCCCC1(C)OC(=O)C(=Cc2ccc(N(C)C)cc2)C(=O)O1 (configuration not stated),1.1µM*,11µM*,6%,82,-24%,-4%
COc1ccc(NCc2nc3ccccc3n2CCOc2ccccc2)cc1,-11%,-24%,?,?,1%[10 µM],?
O=C(NC(c1ccccc1)c1cc(Cl)c2cccnc2c1O)c1cccnc1 (configuration not stated),-10%,-5%,-8%,-7,-88%[10 µM],4µM*
O=C(Nc1ccccc1C(=O)N/N=C/c1ccc(F)cc1)c1ccccc1Br,?,-18%,0%,-114*,-32%,10%
SMILES,ALDH1A1 inh,HPGD inh,CBFb RUNX1 block,PNC inhibitor,HTT cytoprotect,HTT aggregate
O=C(Nc1cccnc1)c1ccccc1Oc1ccccc1,18µM*,-15%,-2%,-11,-16%,-4%
Cc1cccc(-c2nc(CS(=O)CC(=O)N3CCc4ccccc4C3)c(C)o2)c1 (configuration not stated),?,?,1%,-106*,-11%,25%
CCOc1ccccc1C(=O)N1c2ccccc2Sc2ccccc21,6%,-6%,2%,-15,?,16µM*
O=C(N/N=C\c1ccc(F)cc1)c1cc(OCC(F)(F)F)ccc1OCC(F)(F)F,4%,-1%,5%,-87*,-14%,-8%
Cc1ccc(N(CC(=O)Nc2cccc(C)c2)S(=O)(=O)c2cccc3nonc23)cc1,7.1µM*,.,?,?,7%,-25%
Cc1ccc(/C([O-])=C(/C(=S)NCc2ccccc2)[n+]2cccc(CO)c2)cc1[N+](=O)[O-],8.9µM*,.,-11%,.,-11%,12%
CC(C)OC(=O)c1ccc(NC(=O)Cn2c(-c3nonc3N)nc3ccccc32)cc1,22µM*,-6%,5%,0,18%[1.9 µM],4%
O=c1cc(CSc2nnnn2-c2ccccc2)nc2scc(-c3ccccc3)n12,3.2µM*,-15%,2%,?,6%[10 µM],-16%
O=C(CCl)N1N=C(c2cccs2)CC1c1ccco1 (configuration not stated),0.45µM*,.,11%,.,13%[10 µM],-18%[9.22 µM]
Cc1sc2nc(CSc3nnnn3-c3ccc(Cl)cc3)[nH]c(=O)c2c1C,?,-15%,1%,-16,10%[10 µM],7%
C=CCOC(=O)C(=O)/C=C/c1coc2ccccc2c1=O,32µM*,.,2%,.,13%[10 µM],8%[9.22 µM]
OCCN1CCN(C(=S)c2ccc(Cl)cc2)CC1,16µM*,16µM*,4%,?,-4%[0.074 µM],-6%
CCOC(=O)CSc1nc2c(c(=O)[nH]c(=O)n2C)n1C/C=C(/C)Cl,18µM*,20µM*,-1%,17,14%,6%
CCc1ccccc1,-7%,-4%,1%[21.7 µM],.,-11%,.
COC(=O)CS(=O)(=O)c1ccsc1C(=O)Nc1ccc(F)cc1,2%,.,3%,.,-43%,0%
Cc1c(Cl)cccc1NC(=S)NCCC(c1ccccc1)c1ccccc1,?,-19%,-3%,?,.,10%
Cc1cc(C(=O)O)c(C)n1-c1ccccc1,?,-2%,-3%,1,1%,11%[9.22 µM]
COCCNC(=S)Nc1ccc(N2CCCCC2)cc1,8.9µM*,.,-7%,.,-24%,-8%
Cc1ccc(/C=C2\SC(N3CCN(C(c4ccccc4)c4ccccc4)CC3)=NC2=O)o1,-6%,3.5µM*,21%,-24,.,-9%
CC1CCN(C(=O)CSc2nc3ccccc3[nH]2)CC1,?,-23%,10%,-26,-14%[10 µM],7%
